Reference: the supplement of paper PMC6555819

Key:
Assay in all cases: PBM binding z-score (relative to random genomic background probes); higher = stronger binding; sequences stand for … in GC…GCGATTGACAGCGTAGAATGAAGG
[1] = test system: PPARg:RXRa DBDmut IVT, anti-RXR (DBD mutation: RXRa K156A/R161A, NR concentration 270 nM, RXRa partner concentration 90 nM)
Outline: (§1)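 Binding z-scores were set against random background probes. The data came from custom Agilent 4×180K protein-binding microarrays carrying double-stranded probes with 34-nt variable regions, incubated 1 h with ligand-free nuclear receptor dimers. Partner-specific antibodies detected binding, and scanned fluorescence was regression-normalized.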

[2] = test system: PPARg:RXRa IVT, anti-PPARg (NR concentration 270 nM, RXRa partner concentration 90 nM)
Outline: as §1

[3] = test system: PPARg DBDmut:RXRa IVT, anti-PPARg (DBD mutation: PPARg1 K132A/R137A, NR concentration 270 nM, RXRa partner concentration 90 nM)
Outline: as §1

[4] = test system: PPARg DBDmut IVT, anti-PPARg (DBD mutation: PPARg1 K132A/R137A, NR concentration 270 nM)
Outline: as §1

[5] = test system: PPARg homodimer (NR concentration 180 nM)
Outline: as §1

[6] = test system: PXR:RXRa (NR concentration 270 nM, RXRa partner concentration 90 nM)
Outline: as §1

[7] = test system: PXR homodimer (NR concentration 270 nM)
Outline: as §1

[8] = test system: RARa:RXR (NR concentration 270 nM, RXRa partner concentration 90 nM)
Outline: as §1

[9] = test system: RARa homodimer (NR concentration 270 nM)
Outline: as §1

[10] = test system: RARb:RXRa (NR concentration 270 nM, RXRa partner concentration 90 nM)
Outline: as §1

[11] = test system: RARb homodimer (NR concentration 270 nM)
Outline: as §1

[12] = test system: RARg:RXRa (NR concentration 270 nM, RXRa partner concentration 90 nM)
Outline: as §1

[13] = test system: RARg homodimer (NR concentration 270 nM)
Outline: as §1

[14] = test system: RXRa DBDmut IVT, anti-RXR (DBD mutation: RXRa K156A/R161A, NR concentration 90 nM)
Outline: as §1

[15] = test system: RXRa homodimer (NR concentration 180 nM)
Outline: as §1

[16] = test system: THRa:RXRa (NR concentration 90 nM, RXRa partner concentration 90 nM)
Outline: as §1

[17] = test system: THRa homodimer (NR concentration 90 nM)
Outline: as §1

[18] = test system: VDR:RXRa (NR concentration 270 nM, RXRa partner concentration 90 nM)
Outline: as §1

[19] = test system: VDR homodimer (NR concentration 270 nM)
Outline: as §1

| Sequence | PBM binding z-score [1] | PBM binding z-score [2] | PBM binding z-score [3] | PBM binding z-score [4] | PBM binding z-score [5] | PBM binding z-score [6] | PBM binding z-score [7] | PBM binding z-score [8] | PBM binding z-score [9] | PBM binding z-score [10] | PBM binding z-score [11] | PBM binding z-score [12] | PBM binding z-score [13] | PBM binding z-score [14] | PBM binding z-score [15] | PBM binding z-score [16] | PBM binding z-score [17] | PBM binding z-score [18] | PBM binding z-score [19] |
| --- | --- | --- | --- | --- | --- | --- | --- | --- | --- | --- | --- | --- | --- | --- | --- | --- | --- | --- | --- |
| TCATATAGGTAAACAGTTGAAAGTCCGTAAGTTA | 4.45 | 3.32 | 1.41 | 0.905 | 1.35 | 1.03 | 0.634 | 1.35 | 1.47 | 0.681 | 0.802 | 0.44 | 0.23 | 1.9 | 0.856 | 0.535 | 0.428 | 1.13 | 0.845 |
| ACTAGTTGGTCATCTGAGGTCACACACAATTCGG | 2.52 | 3.08 | 1.2 | 0.851 | 3.6 | 5.61 | 2.26 | 4.86 | 1.05 | 3.69 | 4.29 | 4.22 | 4.23 | 1.93 | 4.26 | 5.17 | 5.44 | 5.04 | 4.23 |
| AGAACGTGGGCAATGAGTTGATAGCACGGGTGGC | -0.374 | -0.0857 | -0.361 | -0.494 | -0.516 | -0.399 | -0.204 | -0.5 | -0.521 | -0.261 | -0.41 | -0.369 | -0.147 | -0.174 | 0.0338 | -0.628 | -0.889 | 0.69 | 0.376 |
| TAGCCTAGGTCATGGCCCAGTATACCACGCGAAC | 1.98 | 4.42 | 0.172 | -0.0252 | 3.1 | 1.91 | -0.224 | 3.53 | 0.397 | 4.01 | 3.06 | 4.47 | 4.41 | 0.508 | 3.73 | 3.38 | 1.49 | 2.25 | 0.698 |
| ACAGACAGGTGATGATGGTAACTCAGGCTATCAT | -0.209 | 0.395 | -0.375 | 0.608 | 0.0138 | 0.234 | 0.57 | 0.211 | 0.598 | 0.146 | 0.184 | 0.343 | 0.369 | -0.173 | 0.335 | 0.48 | 0.015 | -0.153 | 0.157 |
| CCGACTGGGGCATAAGGTTACCATGAGCCAGCCC | 2.64 | 3.31 | -0.794 | -1.56 | 0.331 | 0.16 | -0.667 | 1.16 | 0.564 | 1.55 | 1.89 | 1.81 | 0.826 | -0.562 | 1.32 | 2.05 | 1.17 | 0.177 | -0.247 |
| TCCTATAGGTAAAGGTGAAAGTCGAACGATATGA | 2.74 | 3.09 | 0.482 | 0.679 | 0.768 | 1.12 | -0.316 | 1.49 | 0.203 | 1.96 | 1.42 | 1.47 | 1.3 | 0.809 | 1.98 | 1.26 | -0.248 | 0.86 | 0.13 |
| CCCACTGGGGCATAAGGTTACCATAAGCCAGCCC | 3.37 | 4.87 | -0.75 | -0.412 | 0.0588 | 0.0928 | -0.684 | 1.07 | -0.44 | 1.46 | 1.49 | 1.56 | 1.09 | -1.4 | 1.07 | 1.92 | 1.01 | -0.113 | -0.364 |
| GATACAGGGTCAGCTAGAGGCTAGAGTATGGAAA | 0.581 | 2.17 | -0.0888 | -0.495 | 2.09 | 2.29 | -0.0961 | 3.58 | 1.14 | 3.88 | 2.76 | 5.74 | 4.56 | 0.988 | 4.23 | 2.86 | 0.194 | 2.67 | 0.266 |
| ATCTCTACGTAAAAGTTCAGTGAATCCCGAGGAT | -0.177 | 0.157 | 1.69 | 2.47 | 0.954 | 1.69 | 1.8 | 0.802 | 1.16 | 2.35 | 2.42 | 1.57 | 2 | 0.755 | 0.831 | 0.591 | 0.154 | 1.1 | 1.5 |
| TGATTGAGGTTATAAGATCAGGGAACGTTGCAAA | 0.431 | 1.59 | 0.391 | 0.349 | 0.564 | 0.896 | -0.0809 | 1.5 | 0.232 | 1.19 | 0.293 | 1.55 | 1.13 | 0.404 | 2.06 | 1.68 | 0.31 | 1.01 | 0.65 |
| GCGACTGGGGCAAAGCAGGTTACCATAAGGTTGG | 4.62 | 3.61 | -0.534 | -0.872 | -0.306 | 0.415 | -0.59 | 0.0364 | -0.818 | 0.93 | 1.15 | 0.472 | 0.712 | -0.374 | 0.33 | 2.84 | 0.0306 | 0.149 | -0.59 |
| AGAATGAGGTTATCAAGATCAGGGAATTGCGGTC | 3.5 | 2.6 | 0.708 | -0.123 | 0.956 | 1.27 | 0.0679 | 1.67 | 0.465 | 1.71 | 1.07 | 1.5 | 1.12 | 1.46 | 2.19 | 2.49 | 0.835 | 2.56 | 0.805 |
| TCGCGGAGGACACGAAAGGTCAGAGCTCGACATC | 0.791 | 1.5 | 0.00207 | -0.746 | 2.36 | 3.97 | 0.407 | 4.24 | 1.04 | 4.03 | 4.42 | 4.79 | 5.1 | 0.362 | 3.86 | 3.6 | 0.956 | 3.13 | 0.898 |
| GCTTGTAGAGCAAGGTTAAGAAAGACTAAGCTAA | 2.64 | 1.72 | -0.693 | -0.41 | -0.216 | 0.206 | -0.546 | 0.613 | -0.213 | 0.514 | -0.118 | 0.204 | 0.162 | -0.22 | 0.282 | 0.745 | -1.02 | -0.112 | -0.25 |
